{
  "source": "PubChem BioAssay AID1332",
  "about": "(Southern Research Institute, 2008)",
  "note": "Screen size: about 1,100 compounds; about 170 (15%) were called active. How the calls were made is not given here. The list is a sample of the results.",
  "data": [
    {"assay": "Confirmatory growth inhibition assay, mycobacterium tuberculosis h37rv, with cytotoxicity (AID 1332);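 on CC50: Vero cells exposed to compounds for 72 hours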;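 on IC50: bacteria incubated 7 days before adding Alamar blue readout reagent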", "settings": "M. tuberculosis H37Rv growth inhibition; CC50: measured here: Vero cell cytotoxicity; IC50: measured here: IC50 H37Rv replicates", "units": {"IC50": "µg/mL", "CC50": "µg/mL"}, "values": [
      {"smiles": "CC[C@H]1OC(=O)[C@H](C)[C@@H](O[C@H]2C[C@@](C)(OC)[C@@H](O)[C@H](C)O2)[C@H](C)[C@@H](O[C@@H]2O[C@H](C)C[C@H](N(C)C)[C@H]2O)[C@](C)(O)C[C@@H](C)C(=O)[C@H](C)[C@@H](O)[C@]1(C)O", "IC50": 1.7, "outcome": "active"},
      {"smiles": "C=C1c2cccc(O)c2C(O)=C2C(=O)[C@]3(O)C(O)=C(C(N)=O)C(=O)[C@@H](N(C)C)[C@@H]3[C@@H](O)[C@H]12", "IC50": "> 17.9", "outcome": "active"},
      {"smiles": "CNCCC(Oc1ccc(C(F)(F)F)cc1)c1ccccc1", "note": "(stereo not given)", "CC50": "> 6", "IC50": 9.88, "outcome": "active"},
      {"smiles": "C=C(C)[C@@H]1CC[C@]2(CO)CC[C@]3(C)[C@H](CC[C@@H]4[C@@]5(C)CC[C@H](O)C(C)(C)[C@@H]5CC[C@]43C)[C@@H]12", "CC50": "> 6", "IC50": "> 20", "outcome": "inactive"},
      {"smiles": "CC1(C)OC(=O)NC1=O", "IC50": "> 20", "outcome": "inactive"},
      {"smiles": "CNCCC(Oc1ccccc1OC)c1ccccc1", "note": "(stereo not given)", "IC50": "> 20", "outcome": "inactive"},
      {"smiles": "CC(C)(C)CC(C)(C)c1ccc(OCOCCOCCO)c(Cc2cc(C(C)(C)CC(C)(C)C)cc(Cc3cc(C(C)(C)CC(C)(C)C)ccc3OCOCCOCCO)c2OCOCCOCCO)c1", "IC50": "> 20", "outcome": "inactive"},
      {"smiles": "Clc1ccc(Cn2c(CN3CCCC3)nc3ccccc32)cc1", "IC50": 3.58, "outcome": "active"},
      {"smiles": "COc1cc(NS(=O)(=O)c2ccc(N)cc2)nc(OC)n1", "IC50": 12.6, "outcome": "active"},
      {"smiles": "C[N+]1(C)CCC[C@H]1C(=O)[O-]", "IC50": "> 20", "outcome": "inactive"},
      {"smiles": "CC(C)(C)C(=O)OCOC(=O)[C@@H]1N2C(=O)[C@@H](NC(=O)[C@H](N)c3ccccc3)[C@H]2SC1(C)C", "IC50": "> 20", "outcome": "inactive"},
      {"smiles": "O=C(O)[C@@H]1[C@H]2C[C@H]3c4[nH]c5ccccc5c4CCN3C[C@@H]2CC[C@@H]1O", "IC50": "> 20", "outcome": "inactive"},
      {"smiles": "CC1=C(C(=O)O)N2C(=O)[C@@H](NC(=O)[C@H](N)c3ccc(O)cc3)[C@H]2SC1", "IC50": "> 20", "outcome": "inactive"},
      {"smiles": "Nc1ccc(S(=O)(=O)c2ccc(N)cc2)cc1", "IC50": 9.09, "outcome": "active"},
      {"smiles": "CCN(CC)CCOC(=O)C(c1ccccc1)c1ccccc1", "IC50": "> 20", "outcome": "inactive"},
      {"smiles": "CN(C)CCn1nnnc1SCC1=C(C(=O)O)N2C(=O)[C@@H](NC(=O)Cc3csc(N)n3)[C@H]2SC1", "IC50": "> 20", "outcome": "inactive"},
      {"smiles": "CN(C)CCOC(c1ccccc1)c1ccccc1", "IC50": "> 20", "outcome": "inactive"},
      {"smiles": "N=C(N=C(N)N)N1CCOCC1", "IC50": "> 20", "outcome": "inactive"},
      {"smiles": "CCCCN(CCCC)CCCOC(=O)c1ccc(N)cc1", "IC50": "> 20", "outcome": "inactive"},
      {"smiles": "COc1cc(C(=O)OCCCN2CCCN(CCCOC(=O)c3cc(OC)c(OC)c(OC)c3)CC2)cc(OC)c1OC", "IC50": "> 20", "outcome": "inactive"},
      {"smiles": "C[C@]12C=CC(=O)C=C1CC[C@@H]1[C@@H]2[C@@H](O)C[C@@]2(C)[C@H]1CC[C@]2(O)C(=O)CO", "IC50": "> 20", "outcome": "inactive"},
      {"smiles": "CO[C@H]1C[C@H](O[C@H]2[C@H](C)[C@@H](O[C@@H]3O[C@H](C)C[C@H](N(C)C)[C@H]3O)[C@@H](C)C[C@@]3(CO3)C(=O)[C@H](C)[C@@H](O)[C@@H](C)[C@@H](C)OC(=O)[C@@H]2C)O[C@@H](C)[C@@H]1O", "IC50": "> 20", "outcome": "inactive"},
      {"smiles": "CC(=O)Oc1ccccc1C(=O)Oc1ccccc1C(=O)O", "IC50": "> 20", "outcome": "inactive"},
      {"smiles": "Fc1ccc([C@@H]2CCNC[C@H]2COc2ccc3c(c2)OCO3)cc1", "CC50": 4.88, "IC50": 13.1, "outcome": "active"},
      {"smiles": "CC(C)(Sc1cc(C(C)(C)C)c(O)c(C(C)(C)C)c1)Sc1cc(C(C)(C)C)c(O)c(C(C)(C)C)c1", "IC50": "> 20", "outcome": "inactive"},
      {"smiles": "C=C[C@]12CN(C)[C@@H]3[C@H]4COC(CC41)[C@]1(C(=O)Nc4ccccc41)[C@@H]32", "IC50": "> 20", "outcome": "inactive"},
      {"smiles": "CN(C)[C@@H]1C(=O)C(C(N)=O)=C(O)[C@@]2(O)C(=O)C3=C(O)c4c(O)cccc4[C@@](C)(O)[C@H]3[C@H](O)[C@@H]12", "IC50": "> 20", "outcome": "inactive"},
      {"smiles": "COc1cc(-c2ccc(N=Nc3ccc4c(S(=O)(=O)O)cc(S(=O)(=O)O)c(N)c4c3O)c(OC)c2)ccc1N=Nc1ccc2c(S(=O)(=O)O)cc(S(=O)(=O)O)c(N)c2c1O", "IC50": "> 20", "outcome": "inactive"},
      {"smiles": "CCOC(=O)Nc1ccc2c(c1)N(C(=O)CCN1CCOCC1)c1ccccc1S2", "IC50": "> 20", "outcome": "inactive"},
      {"smiles": "Cn1nnnc1SCC1=C(C(=O)O)N2C(=O)[C@@H](NC(=O)[C@H](O)c3ccccc3)[C@H]2SC1", "IC50": "> 20", "outcome": "inactive"},
      {"smiles": "C[n+]1cccc(C(=O)[O-])c1", "IC50": "> 20", "outcome": "inactive"},
      {"smiles": "CC(N)CCCC(C)(C)O", "note": "(stereo not given)", "IC50": "> 20", "outcome": "inactive"},
      {"smiles": "COc1ccc([C@@H]2CC(=O)c3c(O)cc(O)cc3O2)cc1O", "IC50": "> 20", "outcome": "inactive"},
      {"smiles": "CCOC(=O)Oc1c(OC)cc(C(=O)O[C@@H]2C[C@@H]3CN4CCc5c([nH]c6cc(OC)ccc56)[C@H]4C[C@@H]3[C@H](C(=O)OC)[C@H]2OC)cc1OC", "IC50": 7.94, "outcome": "active"},
      {"smiles": "CCN1C[C@]2(COC)CC[C@H](OC)[C@@]34C1[C@]1(OCO[C@@]15C[C@H](OC)[C@H]1C[C@@H]3[C@@H]5[C@H]1OC)[C@@H](O)[C@H]24", "IC50": "> 20", "outcome": "inactive"},
      {"smiles": "CC1CS(=O)(=O)CCN1N=Cc1ccc([N+](=O)[O-])o1", "note": "(stereo not given)", "IC50": 2.74, "outcome": "active"},
      {"smiles": "Cc1n[nH]c(=O)[nH]c1=O", "IC50": "> 20", "outcome": "inactive"},
      {"smiles": "COC(=O)[C@H]1[C@H]2C[C@@H]3c4[nH]c5cc(OC)ccc5c4CCN3C[C@H]2C[C@@H](OC(=O)/C=C/c2cc(OC)c(OC)c(OC)c2)[C@@H]1OC", "CC50": "> 6", "IC50": 4.23, "outcome": "active"}
    ]}
  ]
}
